In PubChem BioAssay (EPA / NIEHS) one finds outcome and AC50 data, which are given here for 31 molecules.

The nature of assay [1]: CCTE_Mundy_HCI_hN2_NOG_NeuriteCount: CCTE's Neurite Outgrowth Assay in human hN2 cells for Neurite Count, Mundy Lab (AID 2284219; active = hit-call score of the fitted dose curve at least 0.9, where 1 is the maximum). As to the method:
CCTE_Mundy_HCI_hN2_NOG is a multiplexed, cell-based-readout assay that uses immature neurons derived from hNP1 neuroprogenitor cells with measurements taken at 50.33 hours after chemical dosing in a microplate: 96-well plate.CCTE_Mundy_HCI_hN2_NOG_NeuriteCount is one of four components of the CCTE_Mundy_HCI_hN2_NOG assay. It measures neurite outgrowth related to number of neurites using High Content Imaging of fluorescently labelled markers.[…] Using a type of morphology reporter, loss -of-signal activity can be used to understand developmental effects.
(§1) Exposure starts 2 hours post-plating by adding 10 ul of the working solution to 90 ul of media in the wells for a 1/10 dilution. Forty-eight hours after chemical treatment cells are fixed by direct addition of 100 ul of warm (37C) Dulbecco's phosphate buffered saline (DPBS) fixative solution containing 8% paraformaldehyde, 8% sucrose, and 0.1% of 3 mg/ml Hoechst 33342 into each well. Primary antibodies are prepared by dilution in Immunocytochemical Staining Buffer (ISB), 10X Dulbecco's PBS, 0.1% Saponin, 5% Bovine Serum Albumin, 0.5% NaN3 (Sodium Azide) and betaIII-tubulin (rabbit anti-betaIII-tubulin, 1:800) followed by Alexa Fluor-488 secondary (1:500) to label neuronal cell bodies and neurites. A Cellomics ArrayScan VTi HCS Reader is used for automated image acquisition and analysis of neurite outgrowth.

Assay [2] is described as follows: CCTE_Mundy_HCI_hN2_NOG_NeuriteLength: CCTE's Neurite Outgrowth Assay in human hN2 cells for Neurite Length, Mundy Lab (AID 2284220; active = hit-call score of the fitted dose curve at least 0.9, where 1 is the maximum). As to the method:
CCTE_Mundy_HCI_hN2_NOG is a multiplexed, cell-based-readout assay that uses immature neurons derived from hNP1 neuroprogenitor cells with measurements taken at 50.33 hours after chemical dosing in a microplate: 96-well plate.CCTE_Mundy_HCI_hN2_NOG_NeuriteLength is one of four components of the CCTE_Mundy_HCI_hN2_NOG assay. It measures neurite outgrowth related to neurite length using High Content Imaging of fluorescently labelled markers.[…] Using a type of morphology reporter, loss -of-signal activity can be used to understand developmental effects.
as §1

Assay [3] is described as follows: CCTE_Mundy_HCI_hN2_NOG_NeuronCount: CCTE's Neurite Outgrowth Assay in human hN2 cells for Neuron Count, Mundy Lab (AID 2284221; active = hit-call score of the fitted dose curve at least 0.9, where 1 is the maximum). The procedure, abridged: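 Read-out is the number of betaIII-tubulin-positive neurons imaged by automated high-content analysis, with DMSO as negative control.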
Assay [4] can be described thus: BSK_BT_PBMCCytotoxicity: PBMC Cytotoxicity Assessment in the BioMAP Diversity Plus: BT Assay (AID 2284225).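 Also: PBMC viability measured by Alamar Blue dye reduction fluorescence.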 The conditions noted are these: primary human B cells with PBMC. The procedure, abridged:
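Primary human co-culture of B cells and PBMC, pre-dosed 1 h then activated with SEB and TSST-1. Cytotoxicity is taken from Alamar Blue dye reduction, added for 6 h at the end of a 90 h incubation.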

Read-out in assay [5]: Secreted IgG (sIgG), gene 3500
The assay is described as follows: BSK_BT_sIgG: BioMAP Diversity Plus: BT Assay for Secreted IgG (sIgG) Biomarker Activity (AID 2284226). The settings on record: primary human B cells with PBMC. The procedure, abridged:
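Human B cell/PBMC co-culture; compound exposure 24 h; sIgG by ELISA; gain-of-signal fit vs DMSO baseline.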

The nature of assay [6]: BSK_BT_Bcell_Proliferation: Viability Assessment in the BioMAP Diversity Plus: BT Assay for B cell Proliferation (AID 2284227). The settings on record: primary human B cells with PBMC. The procedure, abridged: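 Using a human primary B cell–PBMC co-culture, the assay measures total protein by sulforhodamine B absorbance as a gauge of proliferation after 72 h. Analysis followed the positive fitting direction with DMSO as baseline.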

Read-out in assay [7]: Interleukin 6 (IL6), IL6 (gene 3569)
Nature of the assay: BSK_BT_xIL6: BioMAP Diversity Plus: BT Assay for Interleukin 6 (IL6) Biomarker Activity (AID 2284228). The conditions noted are these: primary human B cells with PBMC. In short, it runs like this:
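Chemical added to human B cell/PBMC co-culture → 24 h → supernatant IL-6 by Luminex xMAP → fit vs DMSO baseline, upward direction.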

Records with an inconclusive call do not appear. The source made the active and inactive calls. The calls were made as follows, unless noted: active = hit-call score of the fitted dose curve at least 0.9, where 1 is the maximum; inactive = score below 0.9.

Broadly, the AC50 is the concentration at which the activity in the assay is half-maximal.

Turning to `CNC(=O)CSP(=O)(OC)OC`, the outcome in assay [1] and in assay [2] was inactive.

As for `NC(=O)c1ccc(N)nc1`, the outcome in assay [1] and in assay [2] was inactive. In assay [3], the AC50 was 0.000862 µM (active).

As to `Cc1ccccc1OP(=O)(Oc1ccccc1)Oc1ccccc1`, the result in assay [4], in assay [6] and in assay [7] was inactive. Moreover, in assay [5], the AC50 was 30.9 µM (active).

For `CCOC(=O)CC(=O)CCl`, the AC50 in assay [4] was 19 µM (active); in assay [5], 4.86 µM (active); in assay [6] it was 16.9 µM (active); in assay [7] it was 11.8 µM (active).

On to `Cc1cc(C(C)(C)c2ccc(O)c(C)c2)ccc1O`, for which the outcome in assay [4], in assay [6] and in assay [7] was inactive. The AC50 in assay [5] was 10 µM (active).

Consider `Cc1ccc(OP(=O)(Oc2ccc(C)cc2C)Oc2ccc(C)cc2C)c(C)c1`, for which the AC50 was 5.32 µM (active) in assay [4], 15.4 µM (active) in assay [5], 20 µM (active) in assay [6] and 11.7 µM (active) in assay [7].

For the molecule `Cc1cc(Cl)ccc1OC(C)C(=O)O` (stereo unspecified), the outcome in assay [4], in assay [5], in assay [6] and in assay [7] was inactive.

For the molecule `c1ccc(-c2cccc(-c3ccccc3)c2)cc1`, the AC50 in assay [4] is 32.8 µM (active); in assay [5] it was 15.7 µM (active); in assay [6], 33.3 µM (active). In assay [7], the outcome was inactive.

For `Cc1cccc(OP(=O)(Oc2cccc(C)c2)Oc2cccc(C)c2)c1`, the outcome in assay [4], in assay [5], in assay [6] and in assay [7] was inactive.

For the molecule `O=S(=O)(C(Cl)(Cl)Cl)C(Cl)(Cl)Cl`, the AC50 in assay [4] was 3.65 µM (active); in assay [5] it was 2.2 µM (active); in assay [6], 2.48 µM (active); in assay [7], 3.85 µM (active).

Consider `CC(C=O)Cc1ccc2c(c1)OCO2` (stereo unspecified), for which the result in assay [4], in assay [5], in assay [6] and in assay [7] was inactive.

`O=c1oc2ccccc2c(O)c1C(CC(O)c1ccc(-c2ccc(Br)cc2)cc1)c1ccccc1` (stereo unspecified): the result in assay [4], in assay [6] and in assay [7] was inactive. In addition, in assay [5], the AC50 was 20.8 µM (active).

For `Nc1ccc(N)cc1`, the result in assay [4], in assay [5], in assay [6] and in assay [7] was inactive.

With `N#CCCC(Br)(C#N)CBr` (stereo unspecified), the AC50 in assay [4] is 9.18 µM (active); in assay [5], 7.61 µM (active); in assay [6], 6.35 µM (active); in assay [7] it was 9.34 µM (active).

Turning to `CCOP(=O)(OCC)OC(=CCl)c1ccc(Cl)cc1Cl`, the outcome in assay [4] and in assay [6] was inactive. For the same molecule, the AC50 in assay [5] is 20 µM (active); in assay [7] it was 10.4 µM (active).

As to `C[C@]12CC[C@@H](O)C[C@@H]1CC[C@@H]1[C@@H]2CC[C@]2(C)C(=O)CC[C@@H]12`, the result in assay [4], in assay [6] and in assay [7] was inactive. Besides, in assay [5], the AC50 was 20 µM (active).

As for `O=[N+]([O-])c1ccc(Nc2ccccc2)cc1`, the outcome in assay [4], in assay [6] and in assay [7] was inactive. Also, the concentration at half-maximal activity (AC50) in assay [5] is 12.9 µM (active).

In the case of `O=C(CCl)NCO`, the result in assay [4], in assay [5], in assay [6] and in assay [7] was inactive.

As to `CC(C)(COCC1CO1)COCC1CO1` (stereo unspecified), the result in assay [4] and in assay [7] was inactive. Further, the AC50 in assay [5] was 16 µM (active); in assay [6], 20 µM (active).

For the molecule `CCOP(=S)(OCC)SCS(=O)(=O)C(C)(C)C`, the outcome in assay [4], in assay [5], in assay [6] and in assay [7] was inactive.

`CC(C)N(C(=O)CCl)c1ccccc1`: the AC50 in assay [4] was 20 µM (active); in assay [5] it was 7.82 µM (active); in assay [6], 9.93 µM (active); in assay [7], 12.3 µM (active).

On to `C=CC(Cl)CCl` (stereo unspecified), for which the result in assay [4], in assay [5], in assay [6] and in assay [7] was inactive.

On to `CCC(C)(C#N)N=NC(C)(C#N)CC` (stereo unspecified), for which the result in assay [4], in assay [5], in assay [6] and in assay [7] was inactive.

On to `[Cl][Sn]([c]1ccccc1)([c]1ccccc1)[c]1ccccc1`, for which the AC50 is 0.617 µM (active) in assay [4], 0.313 µM (active) in assay [5], 0.423 µM (active) in assay [6] and 0.456 µM (active) in assay [7].

Turning to `Cc1c([N+](=O)[O-])c(C)c([N+](=O)[O-])c(C(C)(C)C)c1[N+](=O)[O-]`, the result in assay [4], in assay [5], in assay [6] and in assay [7] was inactive.

`CCOC(=O)CCN(SN(C)C(=O)Oc1cccc2c1OC(C)(C)C2)C(C)C`: the AC50 in assay [4] is 25.9 µM (active); in assay [5] it was 27.5 µM (active); in assay [6] it was 28.9 µM (active); in assay [7] it was 33.4 µM (active).

`CCCCCCCCCCCCN(C)C`: the outcome in assay [4], in assay [5], in assay [6] and in assay [7] was inactive.

Take `OC(Cc1ccccc1Cl)(Cn1cncn1)C1(Cl)CC1` (stereo unspecified): the outcome in assay [4], in assay [6] and in assay [7] was inactive. Moreover, the AC50 in assay [5] is 20 µM (active).

As to `CC(C)(C)c1cc([N+](=O)[O-])cc(C(C)(C)C)c1O`, the half-maximal activity concentration (AC50) in assay [4] is 26.2 µM (active); in assay [5], 2.8 µM (active); in assay [6], 13.3 µM (active). Also, in assay [7], the outcome was inactive.

In the case of `CC(C)=CC1C(C(=O)OCc2cccc(Oc3ccccc3)c2)C1(C)C` (stereo unspecified), the outcome in assay [4] was inactive. The values for the AC50 in assay [5], in assay [6] and in assay [7] were 13.8 µM (active), 31.4 µM (active) and 11.2 µM (active), respectively.

For the molecule `C#CCOC(=O)/C=C(C)/C=C/CC(C)CCCC(C)C` (stereo unspecified), the result in assay [4], in assay [6] and in assay [7] was inactive. In addition, the AC50 in assay [5] was 20 µM (active).
